Experimental data: PubChem BioAssay (NCI)
About 79,000 compounds went through this panel and 15% of them were active in at least one assay; those are over-represented in the sample as a whole. The source made the active and inactive calls. No stated cut-off is given here; in the data, active means growth inhibition above about 70%; inactive means the rest.

Tests used:
[1] = NCI Yeast Anticancer Drug Screen. Data for the wt1 strain (AID 149);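 further: 0% = growth of vehicle-treated wt1 cultures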; conditions: S. cerevisiae wt1 strain (SPY 50644) growth inhibition, stronger effect = higher value
How it was run: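 Vehicle-normalised growth inhibition; strain wt1; compound exposure.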

[2] = NCI Yeast Anticancer Drug Screen. Data for the rad50EPP+ strain (AID 151);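 further: 0% = growth of vehicle-treated control cultures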; conditions: S. cerevisiae rad50 mutant strain, stronger effect = higher value
How it was run: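 Growth inhibition read against vehicle controls in rad50EPP+ yeast, a strain altered in DNA damage repair, after compound exposure.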

[3] = NCI Yeast Anticancer Drug Screen. Data for the mgt1 strain (AID 153); conditions: S. cerevisiae mgt1 mutant growth inhibition, stronger effect = higher value
How it was run: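 mgt1 yeast grown with test compound; read-out is growth inhibition versus vehicle-treated cultures.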

[4] = NCI Yeast Anticancer Drug Screen. Data for the rad50 strain (AID 155);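 further: 0% = growth of vehicle-only cultures of the same strain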; conditions: S. cerevisiae rad50 strain growth inhibition, stronger effect = higher value
How it was run: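 A DNA repair-deficient yeast mutant serves as the test organism; compound-induced growth inhibition is calculated against vehicle-treated cells.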

[5] = NCI Yeast Anticancer Drug Screen. Data for the mec2-1 strain (AID 157); conditions: S. cerevisiae mec2-1 strain, stronger effect = higher value
How it was run: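 Yeast mec2-1 mutant treated with compound. Readout: growth inhibition vs vehicle controls.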

[6] = NCI Yeast Anticancer Drug Screen. Data for the rad14 strain (AID 159);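 further: 0% = growth of vehicle-treated control cultures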; conditions: S. cerevisiae rad14 strain growth inhibition, stronger effect = higher value
How it was run: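 Vehicle-treated cultures served as the baseline for growth inhibition of a DNA repair-mutant yeast strain exposed to each compound.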

[7] = NCI Yeast Anticancer Drug Screen. Data for the sgs1 mgt1 strain (AID 161);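 further: 0% = growth of cultures given vehicle only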; conditions: S. cerevisiae sgs1 mgt1 strain, stronger effect = higher value
How it was run: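 Inhibition of yeast growth, normalised to vehicle-treated controls, is reported for a strain bearing genetic alterations in DNA damage repair.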

[8] = NCI Yeast Anticancer Drug Screen. Data for the CLN2oe strain (AID 163);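 further: 0% = growth of vehicle-only control cultures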; conditions: S. cerevisiae CLN2oe strain, stronger effect = higher value
How it was run: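 Read-out: yeast growth inhibition, expressed relative to vehicle-only controls. The strain bears an engineered cell-cycle alteration.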

[9] = NCI Yeast Anticancer Drug Screen. Data for the cln2 rad14 strain (AID 165);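 further: 0% = growth equal to vehicle treated cultures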; conditions: S. cerevisiae cln2 rad14 strain, stronger effect = higher value
How it was run: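 cln2 rad14 yeast strain; compound exposure; growth inhibition read vs vehicle controls.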

[10] = NCI Yeast Anticancer Drug Screen. Data for the bub3 strain (AID 167); conditions: S. cerevisiae bub3 mutant strain, stronger effect = higher value
How it was run: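 Inhibition values come from growth of compound-treated mutant yeast normalised to vehicle-treated controls.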

[11] = NCI Yeast Anticancer Drug Screen. Data for the wt2 strain (AID 169);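 further: 0% = growth of vehicle-treated yeast cultures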; conditions: S. cerevisiae wt2 strain growth inhibition, stronger effect = higher value
How it was run: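 Read-out: growth inhibition versus vehicle-treated control cultures after compound exposure of the yeast strain.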

[12] = NCI Yeast Anticancer Drug Screen. Data for the mlh1 strain (AID 171);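 further: 0% = growth of vehicle-treated control cultures of the same strain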; conditions: S. cerevisiae mlh1 strain growth inhibition, stronger effect = higher value
How it was run: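 Read-out: growth inhibition versus vehicle controls. Strain: engineered yeast with a defined DNA repair or cell cycle defect, compound-treated.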

[13] = NCI Yeast Anticancer Drug Screen. Data for the sgs1 strain (AID 173);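 further: 0% = growth of vehicle-only control cultures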; conditions: S. cerevisiae sgs1 mutant, stronger effect = higher value
How it was run: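 Read-out: yeast growth inhibition relative to vehicle controls, following compound exposure of a strain with a defined DNA repair/cell cycle alteration.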

[14] = NCI Yeast Anticancer Drug Screen. Data for the mlh1 rad18 strain (AID 175); conditions: S. cerevisiae mlh1 rad18 strain growth inhibition, stronger effect = higher value
How it was run: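 Yeast w/ defined DNA-repair lesions; compound exposure; growth vs vehicle controls → % inhibition.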

[15] = NCI Yeast Anticancer Drug Screen. Data for the rad18 strain (AID 177); conditions: S. cerevisiae rad18 mutant growth inhibition, stronger effect = higher value
How it was run: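 Readout: growth inhibition vs vehicle controls. Cells: genetically altered yeast strain, DNA repair defect.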

[16] = at 5.0 µM (retest, dose inferred, filed as 0.5)
[17] = at 50.0 µM (retest, dose inferred, filed as 5.0)

Measured: growth inhibition

CC1=Cc2ccc(C)cc2C(=O)C1=O
active: [1]; at 33.0 µM 99% | [1]; at 100.0 µM 99% | [2]; at 11.0 µM 71% | [2]; at 33.0 µM 95% | [2]; at 100.0 µM 99% | [3]; at 33.0 µM 100% | [3]; at 100.0 µM 99% | [4]; at 33.0 µM 99% | [4]; [17] 99% | [4]; at 50.0 µM 99.1% | [4]; at 100.0 µM 98% | [5]; at 33.0 µM 100% | [5]; [17] 99% | [5]; at 50.0 µM 99.4% | [5]; at 100.0 µM 99% | [6]; at 11.0 µM 79% | [6]; at 33.0 µM 99% | [6]; at 100.0 µM 99% | [7]; [17] 99% | [7]; at 50.0 µM 99.3% | [8]; at 100.0 µM 94% | [9]; [17] 99% | [9]; at 50.0 µM 98.2% | [10]; [17] 99% | [10]; at 50.0 µM 99.3% | [10]; at 100.0 µM 99% | [11]; at 100.0 µM 98% | [12]; at 11.0 µM 71% | [12]; at 33.0 µM 99% | [12]; at 100.0 µM 99% | [13]; at 33.0 µM 99% | [13]; at 100.0 µM 99% | [14]; [17] 99% | [14]; at 50.0 µM 99.2% | [15]; at 33.0 µM 99% | [15]; at 100.0 µM 98%
inactive: [1]; at 1.2 µM -10% | [1]; at 3.7 µM 8% | [1]; at 11.0 µM 41% | [2]; at 1.2 µM 34% | [2]; at 3.7 µM 54% | [3]; at 1.2 µM 27% | [3]; at 3.7 µM 42% | [3]; at 11.0 µM 60% | [4]; at 1.2 µM 3% | [4]; at 3.7 µM 6% | [4]; [16] 31% | [4]; at 11.0 µM 53% | [5]; at 1.2 µM 2% | [5]; at 3.7 µM 21% | [5]; [16] -7% | [5]; at 11.0 µM 42% | [6]; at 1.2 µM 18% | [6]; at 3.7 µM 31% | [7]; [16] 43% | [8]; at 1.2 µM 2% | [8]; at 3.7 µM 2% | [8]; at 11.0 µM 9% | [8]; at 33.0 µM 18% | [9]; [16] 0% | [10]; at 1.2 µM 0% | [10]; at 3.7 µM -3% | [10]; [16] 36% | [10]; at 11.0 µM 2% | [10]; at 33.0 µM 44% | [11]; at 1.2 µM -7% | [11]; at 3.7 µM -6% | [11]; at 11.0 µM 4% | [11]; at 33.0 µM -1% | [12]; at 1.2 µM 12% | [12]; at 3.7 µM 11% | [13]; at 1.2 µM -1% | [13]; at 3.7 µM 8% | [13]; at 11.0 µM 65% | [14]; [16] 66% | [15]; at 1.2 µM 25% | [15]; at 3.7 µM 28% | [15]; at 11.0 µM 66%
